Hits are enriched below; roughly 1.1% of the tested compounds scored in any of these assays.
CBFb RUNX1 block: inhibitors of human CBF-beta and RUNX1 interaction | AlphaScreen CBFb-His/RUNX1-biotin binding, biochemical | 230,000 tested, under 10 active | Potency, µM (top dose mostly 59.8 µM), inactives show at the highest dose activity, negative = inhibition, usual class: inhibitors; note: % of control where 0% means no effect
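Proteins preincubated together for 20 min at RT before compound addition; 15 min later, nickel and streptavidin beads were added and left 90 min prior to AlphaScreen measurement.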
HTT cytoprotect: Huntington cell model cytoprotection by ATP luminescence; PC12 HTT-Q103 induced, cytoprotection, ATP luminescence, 40 h; 230,000 compounds, 0.14% hits; Potency, µM (highest dose often 56.4 µM), inactives show cytoprotection (ATP increase), most hits filed as activators; AID 1471; note: potency is the fitted concentration of half-maximal effect; % of control where 0% means no effect; nearly all actives have a fitted effect of over 45% in size
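Compounds were screened for protection of PC12 cells against cell death after tebufenozide induction (100 nM final) of mutant Huntingtin exon 1 (Q103) fused to GFP.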
LMNA splice mod: LMNA splicing modulation | Potency, µM (top dose mostly 46.1 µM), for the others: at the top dose ratio change, negative = inhibition, usual class: inhibitors | 200,000 compounds, 0.01% hits | AID 1487 | HeLa LMNA splicing GFP/RFP minigene ratio, 48 h; active = well fitted inhibition curve with a large enough effect in the signal ratio, with a control signal flat, not every such curve was filed as active; inconclusive = small, poorly fitted or top-dose-only effect, or effect the other way, or a change in a side signal; the % refers to the signal ratio; note: potency is the fitted concentration of half-maximal effect; % is set by controls: 0 for no effect and ±100 for the full control effect
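Read-out is the ratio of GFP to DsRed2 object intensity, acquired by 488 nm laser-scanning cytometry on HeLa lamin A-EGFP minigene reporter cells. Compound incubation 48 hrs at 37 °C in Opti-MEM with 2% FBS; DMSO 0.5% final.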
MBNL1-CUG inh: MBNL1-poly(CUG) RNA binding inhibition. AID 2675. Q9NR56. 280,000 compounds, 0.036% hits. TR-FRET MBNL1-His/biotin-(CUG)12 binding, 665/545 ratio. Potency, µM (top dose mostly 57.5 µM), inactives show at the highest dose activity change, negative = inhibition, usual class: inhibitors; active = well fitted inhibition curve with a large enough effect in the signal ratio, with a control signal flat, not every such curve was filed as active; inconclusive = small, poorly fitted or top-dose-only effect, or effect the other way, or a change in a side signal; inactive = no such curve, though single readings can be large or run the other way; the % refers to the signal ratio; note: potency is the fitted concentration of half-maximal effect; % is set by controls: 0 for no effect and ±100 for the full control effect
Target sequence (Q9NR56 whole entry, looked up): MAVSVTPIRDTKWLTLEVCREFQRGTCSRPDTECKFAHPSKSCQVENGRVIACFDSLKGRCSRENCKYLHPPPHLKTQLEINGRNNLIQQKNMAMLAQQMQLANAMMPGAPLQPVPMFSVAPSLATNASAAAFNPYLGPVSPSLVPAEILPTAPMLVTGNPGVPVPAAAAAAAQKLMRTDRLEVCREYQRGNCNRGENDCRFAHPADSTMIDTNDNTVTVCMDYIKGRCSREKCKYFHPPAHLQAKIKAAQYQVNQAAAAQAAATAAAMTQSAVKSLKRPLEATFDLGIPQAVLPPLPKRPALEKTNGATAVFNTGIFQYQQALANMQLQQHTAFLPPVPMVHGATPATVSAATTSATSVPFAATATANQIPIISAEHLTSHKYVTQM
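Compounds (final 92 nM to 58 uM) are added to His-tagged MBNL1 and biotin-(CUG)12, then terbium anti-His antibody and streptavidin-XL665 (5 nM final). After 60 min at room temperature, the 665/545 nm ratio is read.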
NPSR antagonist: antagonists of human neuropeptide S receptor cAMP signaling; CHO-NPSR cells, cAMP TR-FRET, antagonist mode; Potency, µM (doses to about 38.3 µM), for the others: at the highest dose activity change, negative = inhibition, actives largely listed as inhibitors; 220,000 compounds, 1% hits; AID 1461; note: potency is the fitted concentration of half-maximal effect; % is set by controls: 0 for no effect and ±100 for the full control effect; nearly all actives have a fitted effect of over 50% in size
Target sequence (Q6W5P4 whole entry, looked up): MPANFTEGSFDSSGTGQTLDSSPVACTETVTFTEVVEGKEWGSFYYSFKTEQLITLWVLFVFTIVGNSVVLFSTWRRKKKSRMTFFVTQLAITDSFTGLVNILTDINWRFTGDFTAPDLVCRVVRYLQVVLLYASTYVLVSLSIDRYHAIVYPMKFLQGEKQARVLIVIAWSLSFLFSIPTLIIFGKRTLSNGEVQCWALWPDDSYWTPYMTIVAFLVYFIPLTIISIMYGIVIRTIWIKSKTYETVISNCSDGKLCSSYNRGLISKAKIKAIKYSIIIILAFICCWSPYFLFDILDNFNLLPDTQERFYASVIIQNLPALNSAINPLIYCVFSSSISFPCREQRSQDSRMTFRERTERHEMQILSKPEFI
HTT aggregate: mutant huntingtin aggregation inhibition. PC12 HttQ103-GFP aggregates, Acumen cytometry, 40 h. Potency, µM (highest dose often 46.1 µM), for inactives: top-dose activity change, negative = inhibition, usual class: inhibitors. 220,000 compounds, 1.1% hits. AID 1688; note: potency is the fitted concentration of half-maximal effect; % is set by controls: 0 for no effect and ±100 for the full control effect; nearly all actives have a fitted effect of over 60% in size
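Read-out: GFP aggregate count by laser scanning cytometer (488 nm excitation, 500-530 nm emission, 1–25 µm objects >6 SD above background). Cells: PC12, inducible HTTex1-Q103-GFP, 100 nM tebufenozide; compounds titrated.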
* marks the source's active call; other numbers are inactive results; ? = inconclusive; nt = not tested or not shown; [ ] = remark or other dose. Unless noted, calls come from the whole dose curve; as a rule, active = well fitted curve in the direction sought with a large enough effect; inconclusive = small, poorly fitted or top-dose-only effect, or another doubt; inactive = no such curve, though single readings can be large; an effect the other way counts as inactive or inconclusive.

SMILES	CBFb RUNX1 block	HTT cytoprotect	LMNA splice mod	MBNL1-CUG inh	NPSR antagonist	HTT aggregate
Cc1ccc(OCCCCn2cnc3ccccc32)c(C)c1	1%	-153%	?	8%	-9%[46.1 µM]	3.2µM*
COc1ccc(-c2nc(-c3cccs3)c(-c3cccs3)[nH]2)cc1O	-18%	-51%	-6%	57%	10µM*	-32%
OC(C#Cc1ccccn1)c1cccs1 (configuration not stated)	1%	6%	-9%	8%	?	5µM*
O=C(Nc1ccc(Cl)cc1)Nc1nnc(-c2ccncc2)s1	3%	20%[10 µM]	-18%	nt	-19%	?
COc1ccc(/C=C/c2cc(-c3ccc(C)cc3)o[n+]2C)cc1	7%	-69%	4%	13%	9%[46.1 µM]	4.5µM*
c1ccc(-c2c(-c3ccccc3)n(Cc3ccco3)c3ncnc(NCCCn4ccnc4)c23)cc1	nt	-90%	0%	-9%	25µM*	?
CNc1sc(C(=O)c2ccc(F)cc2)c(N)c1-c1nc2ccccc2s1	?	17%	?	?	?	4%[9.22 µM]
COc1ccc(-c2cc(C3CCN(c4cc(Cl)nc(N)n4)CC3)[nH]n2)cc1	-2%	-96%	?	-13%	-21%[46.1 µM]	13µM*
O=C(Nc1ccccc1Cl)C1CCN(c2nc3ccccc3[nH]2)CC1	nt	nt	-2%[46 µM]	nt	nt	nt
COc1ccc(CNC(=O)c2cc3c(C)nc4ccccc4c3o2)c(OC)c1	-2%	7%	-9%	-13%	?	4µM*
Cc1ccc(C(=O)[C@@H]2[C@@H]3[C@@H](C(=O)[C@@H]4OC[C@H]3O4)[C@@H]3C=Cc4ccccc4N23)cc1	nt	-3%	nt	nt	nt	nt
COc1ccccc1NC(=O)CN1C(=O)CC(c2ccc(C)c(C)c2)=Nc2ccccc21	nt	nt	-23%[46 µM]	nt	nt	nt
CSCC[C@@H]1NC(=O)[C@@H](NC(=O)[C@H](CCCNC(=N)N)NC(=O)[C@H](CC(C)C)NC(=O)[C@H](CCSC)NC(=O)[C@H](CC(=O)O)NC(=O)[C@H](Cc2ccccc2)NC(=O)[C@@H](N)CC(=O)O)CSSC[C@@H](C(=O)N[C@@H](Cc2c[nH]c3ccccc23)C(=O)N[C@@H](CCC(N)=O)C(=O)N[C@H](C(=O)O)C(C)C)NC(=O)[C@@H]2CCCN2C(=O)[C@H](CCCNC(=N)N)NC(=O)[C@H](Cc2ccc(O)cc2)NC(=O)[C@H](C(C)C)NC(=O)[C@H](CCCNC(=N)N)NC(=O)CNC(=O)[C@H](CC(C)C)NC1=O	11%	nt	nt	nt	nt	nt
CC(C)(C)C(=O)Nc1ccc(C(=O)N/N=C/c2ccccc2OC(=O)c2ccc(Cl)cc2)cc1	-7%	-88%[10 µM]	?	nt	-8%	?
COc1cc(C2C=C(C34CC5CC(CC(C5)C3)C4)NC(=S)N2)cc(OC)c1OC (configuration not stated)	-12%	-14%	-1%	-6%	10µM*	-25%
O=C1C(Cl)=C(Nc2ccc(S(=O)(=O)Nc3ccccn3)cc2)C(=O)c2ccccc21	nt	-70%[10 µM]	nt	nt	nt	nt
CCCS(=O)(=O)N1CCC(C(=O)NCCCN(CC)c2cccc(C)c2)CC1	4%	nt	-7%	-1%	-7%[46.1 µM]	32µM*
COc1ccc(-c2cnnn2-c2ccc(NC(=O)c3ccc(S(=O)(=O)N4CCCCC4)cc3)cc2)cc1OC	-7%	-7%[10 µM]	-15%	nt	3.2µM*	9%
CCCc1cc(=O)[nH]c2nnc(SCC)n12	nt	nt	9%[46 µM]	nt	nt	nt
O=C(NCCCc1nc2ccccc2[nH]1)c1ccc(F)cc1	11%	0.35µM*	nt	nt	6%	?
CC1=C(Cl)C2=NS(=O)(=O)CCN2C=C1Cl	7%	nt	-21%[46 µM]	-2%	10%	0.11µM*
Oc1ccc2ccccc2c1N=Nc1ccccn1	nt	-76%	?	?	7.9µM*	?
O=C(/C=C/c1ccc(O)cc1)OC[C@H]1O[C@@H](Oc2c(-c3ccc(O)cc3)oc3cc(O)cc(O)c3c2=O)[C@H](O)[C@@H](O)[C@@H]1O	-1%	nt	nt	nt	nt	nt
O=C(O)CCCCCC[C@@H]1C(=O)NC(=O)N1CC[C@@H](O)C1CCCCC1	nt	-3%[1.9 µM]	nt	nt	nt	nt
N#Cc1c(-c2ccc(F)cc2)noc1N	-1%	?	-8%	-2%	9%[46.1 µM]	14%
SMILES	CBFb RUNX1 block	HTT cytoprotect	LMNA splice mod	MBNL1-CUG inh	NPSR antagonist	HTT aggregate
O=C(COC(=O)c1ccc2c(=O)n3c(nc2c1)CCC3)NC1CCS(=O)(=O)C1 (configuration not stated)	-8%	-24%	nt	-17%	19%	0.0063µM*
O=C(C[n+]1cc(-c2ccccc2)n2c1CCCCC2)c1ccc(Cl)cc1	6%	3%[1.9 µM]	?	-6%	22%	?
O=c1oc2ccccc2c2c1C(c1ccc(Cl)cc1)Nc1ccc3ccccc3c1-2 (configuration not stated)	3%	6%	5%	-5%	?	-15%
CC1=NNC(=O)/C1=C\c1cn(-c2ccccc2)nc1-c1ccc(Cl)cc1	1%	-53%	?	-7%	2.5µM*	?
Cc1ccc(-c2noc(CSc3nnc(Cc4ccccc4)n3-c3ccc(Cl)cc3)n2)cc1	-2%	0%	-20%	-2%	?	16µM*
Brc1ccc(CSc2nnc(-c3ccccn3)n2Cc2ccco2)cc1	-7%	11%[0.074 µM]	?	0%	11%[46.1 µM]	-13%
O=C(O)c1ccc(OCc2ccccc2)c(Cl)c1	nt	-10%[10 µM]	nt	nt	nt	nt
Nc1nc(Cl)cc(N2CCC(c3cc(-c4ccc(Cl)cc4)n[nH]3)CC2)n1	-6%	-87%	?	5%	10µM*	?
COc1cccc(-c2cncnc2NCCc2c[nH]c3ccc(OC)cc23)c1	nt	3.2µM*	?	nt	nt	nt
OC[C@@H](O)CNc1ncnc2ccccc12	nt	1%[10 µM]	nt	nt	nt	nt
COc1ccc(CNC(=O)c2ccc(CNS(=O)(=O)c3ccc(F)cc3)cc2)cc1	nt	nt	24%[46 µM]	nt	nt	nt
Clc1ccc(NCc2nnc3n2CCCCC3)cc1	-7%	-14%[0.074 µM]	-10%	-4%	4%[46.1 µM]	6%
Cc1ccc([N+](=O)[O-])cc1S(=O)(=O)N(C(=O)c1ccncc1)c1ccc2oc3c(c2c1)CCCC3	-1%	11%[10 µM]	?	nt	-23%	18µM*
Cc1nc(C)c(C(=O)N/N=C/c2cc(Br)ccc2O)s1	3%	-50%[10 µM]	nt	5%	4%	1.3µM*
Cc1ccc(NC(=O)c2ccccc2NS(=O)(=O)c2ccc(F)cc2)cc1S(=O)(=O)N1CCCCC1	-2%	-37%[10 µM]	?	15%	-55%	2.5µM*
Cc1cc(C)c(NC(=O)C2CCN(C(=O)N3CC(C)Oc4ccc(Cl)cc43)CC2)c(C)c1 (configuration not stated)	nt	nt	2%[46 µM]	nt	nt	nt
CCOC(=O)/C=C/C(=O)Nc1ccc(S(=O)(=O)Nc2c(C)cc(C)cc2C)cc1	-4%	-5%[10 µM]	?	nt	-1%	-4%
O=C(CNC(=O)c1ccc(Br)cc1)NCCc1nc2ccccc2[nH]1	-4%	0%	1%	-6%	4%[46.1 µM]	8%
CC(C)OC(=O)NC(C)(C)COC(=O)Nc1cccc(Cl)c1	9%	-2%[10 µM]	-11%	-2%	8%[46.1 µM]	1%
COc1ccc([C@]23Cc4cc(C#N)ccc4C(O2)c2c(c4ccc(OC)cc4oc2=O)O3)cc1	nt	nt	nt	-6%[11.5 µM]	nt	nt
CCC(C(=O)O)C1OC(C(C)C(O)C(C)C(=O)C(CC)C2OC3(C=CC(O)C4(CCC(C)(C5CCC(O)(CC)C(C)O5)O4)O3)C(C)CC2C)C(C)CC1C (configuration not stated)	nt	-96%	nt	nt	nt	1.8µM*

Assay outcomes deposited in PubChem by National Center for Advancing Translational Sciences (NCATS).
